PubChem BioAssay AID602258 (National Center for Advancing Translational Sciences (NCATS), 2012)
Results filed as inconclusive are left out. The source made the active and inactive calls. Calls come from the whole dose curve; as a rule, active = well fitted activation curve with a large enough effect; inconclusive = small, poorly fitted or top-dose-only effect; inactive = no such curve, though single readings can be large or run the other way.

biological target: Relaxin receptor 2 (Homo sapiens) (UniProt Q8WXD0); experiment: qHTS Assay for Agonists of the Relaxin Receptor RXFP1: RXFP2 SAR; conditions: HEK293 RXFP2 cAMP TR-FRET agonist, 30 min; series mostly up to 78.1 µM
Source text: The relaxin hormone is involved in the variety of biological functions in normal tissues and diseases. The role of relaxin is well-established in female reproduction and parturition, mammary gland and endometrial development, maintenance of myometrial quiescence during pregnancy. Relaxin signaling through its G protein-coupled receptor (GPCR) RXFP1 results in ECM remodeling through regulation of collagen deposition, cell invasiveness, proliferation and overall tissue homeostasis. […] Recombinant human relaxin (rhRlx) is currently being tested in clinical trials as a protective agent in congestive heart failure, in treating severe preeclampsia, and as an anti-fibrotic agent in systemic sclerosis. Upon relaxin binding RXFP1 activation leads to the activation of adenylate cyclase (AC) via Gs. cAMP will activate PKA, which phosphorylates many signaling proteins. Thus, detection of cAMP increase is an easy and reliable indication of relaxin receptor activation. To screen for agonists of the relaxin receptor, a HEK293T cell line stably transfected with RXFP1 was used. RXFP1 activation was assayed by changes in cAMP levels as detected with a time-resolved fluorescence energy transfer (TR-FRET) cAMP detection kit. This assay measures activation of a cell expressing RXFP2, another GPCR targeted by relaxin, to determine the selectivity of compounds for RXFP1. NIH Chemical Genomics Center [NCGC] NIH Molecular Libraries Probe Production Centers Network [MLPCN] MLPCN Grant: R03 MH085705-01A1 Assay Submitter (PI): Alexander Agoulnik
This is a cell-based assay for cAMP second messenger response to screen for agonists of the RXFP2 receptor. The assay was conducted in the presence of a PDE4 inhibitor (Ro 20174). The cells were lysed and the cAMP levels were measured with a TR-FRET cAMP kit. Presence of cAMP in the cell lysate disrupts binding between the cryptate-labeled anti-cAMP and d2-labeled cAMP pair, leading to a decrease in the TR-FRET signal. Data were normalized to the controls for basal activity (buffer only) and 100% activity (29 nM porcine relaxin). The EC50 values were determined from concentration-response data modeled with the standard Hill equation 1536-well assay protocol for the HEK293 RXFP2 cAMP assay: (1) Add 3 ul HEK293 RXFP2 cell culture. 2000 cells/well in DMEM/F12, 10% FBS, 1x Pen/Strep (dispensed offline with MultiDrop Combi). (2) Incubate 16-24 hr at 37C, 5% CO2. (3) Add 1 ul 400uM Ro20174 in DPBS, 0.05% BSA, 0.005% Tween 20. (3) Add 23 nl compounds in DMSO solution. Final concentration was 0.5 - 58 uM. (4) Incubate 30 min at 37C, 5% CO2. (5) Add 1 ul cAMP-d2 in lysis buffer (HTRF cAMP HiRange kit, CisBio). (6) Add 1 ul anti-cAMP antibody-cryptate in lysis buffer (HTRF cAMP HiRange kit, CisBio). (7) Incubate 30 min at room temperature. (6) Detect the assay plate in a ViewLux plate reader (PerkinElmer) with Ex=320 nm, Em1=615 nm and Em2=665 nm. Keywords: relaxin, RXFP1, RXFP2, G-protein coupled receptor, cAMP, agonist, high throughput screening, MLSMR, MLSCN, NIH Roadmap, qHTS and NCGC

Sequence of Relaxin receptor 2 (Homo sapiens) (Q8WXD0 whole entry, looked up): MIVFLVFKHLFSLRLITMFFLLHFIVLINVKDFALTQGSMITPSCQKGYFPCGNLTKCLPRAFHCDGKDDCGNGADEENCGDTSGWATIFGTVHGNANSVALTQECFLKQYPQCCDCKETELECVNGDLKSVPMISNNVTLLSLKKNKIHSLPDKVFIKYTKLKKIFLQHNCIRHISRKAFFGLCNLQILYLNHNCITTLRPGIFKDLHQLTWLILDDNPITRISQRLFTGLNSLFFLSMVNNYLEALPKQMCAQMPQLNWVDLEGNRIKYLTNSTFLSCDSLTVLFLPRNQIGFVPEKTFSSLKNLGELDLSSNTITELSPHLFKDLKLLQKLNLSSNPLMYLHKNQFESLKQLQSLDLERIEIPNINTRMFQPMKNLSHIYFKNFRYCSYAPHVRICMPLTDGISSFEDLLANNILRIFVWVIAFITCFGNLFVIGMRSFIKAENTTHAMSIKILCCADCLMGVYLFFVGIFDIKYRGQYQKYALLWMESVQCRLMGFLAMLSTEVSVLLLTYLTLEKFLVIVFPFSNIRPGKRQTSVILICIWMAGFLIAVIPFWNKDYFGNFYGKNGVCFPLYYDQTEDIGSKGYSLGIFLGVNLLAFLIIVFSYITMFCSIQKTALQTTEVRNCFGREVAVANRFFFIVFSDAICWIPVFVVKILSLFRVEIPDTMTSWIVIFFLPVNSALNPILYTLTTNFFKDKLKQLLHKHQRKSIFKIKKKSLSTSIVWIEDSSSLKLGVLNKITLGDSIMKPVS

Potency, active:
CCOc1ccccc1C(=O)Nc1ccncc1C(=O)Nc1cccc(S(=O)(=O)C(F)(F)F)c1 9.4 µM, COc1ccccc1C(=O)Nc1ccccc1C(=O)Nc1cccc(C(F)(F)F)c1 5.93 µM, CCOc1ccccc1C(=O)Nc1ccccc1C(=O)Nc1cccc(C(F)(F)F)c1 9.4 µM

Potency, inactive:
O=C(NCc1ccco1)c1ccccc1NC(=O)c1ccccc1NC(=O)C1CCCCC1, O=C(Nc1cccc(S(=O)(=O)C(F)(F)F)c1)c1ccccc1NC(=O)c1ccccc1OCC(F)(F)F, O=C(Nc1cccc(C(F)(F)F)c1)c1ccccc1NC(=O)C1CCCCC1, O=C(Nc1cccc(Cl)c1)c1ccccc1NC(=O)C1CCCCC1, COc1ccccc1C(=O)Nc1cccc(C(=O)Nc2cccc(C(F)(F)F)c2)c1, COc1cccc(NC(=O)c2ccccc2NC(=O)C2CCCCC2)c1, O=C(Cc1ccccc1)Nc1ccccc1C(=O)Nc1cccc(C(F)(F)F)c1, CC(C)(C)c1cccc(NC(=O)c2ccccc2NC(=O)C2CCCCC2)c1, O=C(Nc1ccccc1)c1ccccc1NC(=O)C1CCCCC1, CSc1cccc(NC(=O)c2ccccc2NC(=O)C2CCCCC2)c1, COc1ccccc1C(=O)N(C)c1ccccc1C(=O)N(C)c1cccc(C(F)(F)F)c1, COc1ccccc1C(=O)N(C)c1ccccc1C(=O)Nc1cccc(C(F)(F)F)c1, CCOc1ccccc1C(=O)Nc1ncccc1C(=O)Nc1cccc(S(=O)(=O)C(F)(F)F)c1, Cc1cccc(NC(=O)c2ccccc2NC(=O)C2CCCCC2)c1, COCCNc1ccccc1C(=O)Nc1cccc(C(F)(F)F)c1, O=C(Nc1cccc(SC(F)(F)F)c1)c1ccccc1NC(=O)C1CCCCC1, CCC(CC)C(=O)Nc1ccccc1C(=O)Nc1cccc(C(F)(F)F)c1, CCOc1ccccc1C(=O)Nc1ccccc1CNc1cccc(S(=O)(=O)C(F)(F)F)c1, CN(C)CCOc1ccccc1C(=O)Nc1ccccc1C(=O)Nc1cccc(C(F)(F)F)c1, CCSc1ccccc1C(=O)Nc1ccccc1C(=O)Nc1cccc(S(=O)(=O)C(F)(F)F)c1, COc1cccc(OC)c1C(=O)Nc1ccccc1C(=O)Nc1cccc(C(F)(F)F)c1, O=C(Nc1cccc(C(F)(F)F)c1)c1ccccc1NC(=O)C1CCC1, COc1ccc(C(=O)Nc2ccccc2C(=O)Nc2cccc(C(F)(F)F)c2)cc1, COc1ccccc1CNc1ccccc1C(=O)Nc1cccc(C(F)(F)F)c1, O=C(Nc1ccccc1C(=O)Nc1cccc(C(F)(F)F)c1)c1cccnc1, O=C(Nc1cccc(S(=O)(=O)C(F)(F)F)c1)c1ccccc1NC(=O)C1CCCCC1, CC(C)Oc1ccccc1C(=O)Nc1ccccc1C(=O)Nc1cccc(C(F)(F)F)c1, O=C(Nc1cccc([N+](=O)[O-])c1)c1ccccc1NC(=O)C1CCCCC1, Cc1ccccc1NC(=O)c1ccccc1NC(=O)C1CCCCC1, CCOc1ccccc1S(=O)(=O)Nc1ccccc1C(=O)Nc1cccc(S(=O)(=O)C(F)(F)F)c1, O=C(Nc1cccc(C(F)(F)F)c1)c1ccccc1NC(=O)C1CCCC1, O=C(Nc1cccc(C(F)(F)F)c1)c1ccccc1NC(=O)C1CCCCCC1, O=C(Nc1cccc(C(F)(F)F)c1)c1ccccc1NC(=O)C1CC1, COc1ccccc1C(=O)Nc1ccc(C(=O)Nc2cccc(C(F)(F)F)c2)cc1, COc1ccccc1C(=O)Nc1ccccc1C(=O)Nc1cccc(S(=O)(=O)C(F)(F)F)c1, O=C(Nc1ccc(C(F)(F)F)cc1)c1ccccc1NC(=O)C1CCCCC1, CCOc1ccccc1-c1nc2c(C(=O)Nc3cccc(S(=O)(=O)C(F)(F)F)c3)cccc2[nH]1
